The supplement of paper PMC11732987, “Enantioselective OTUD7B fragment discovery through chemoproteomics screening and high-throughput optimisation” (Communications Chemistry, 2025)

Experiments:
Assay in all cases: log2 ratio of Biotin-Ahx-Ub-VS probe labelling (fragment/DMSO); higher = less target engagement (more negative = stronger competition), active = hit call of the paper (q ≤ 0.05, log2 ratio ≤ -1)
Conditions in all cases: compound concentration: 200 uM; treatment time: 3 h
[1] = molecular target: T1, OTUD6B (UniProt Q8N6M0)
T1 sequence (whole entry): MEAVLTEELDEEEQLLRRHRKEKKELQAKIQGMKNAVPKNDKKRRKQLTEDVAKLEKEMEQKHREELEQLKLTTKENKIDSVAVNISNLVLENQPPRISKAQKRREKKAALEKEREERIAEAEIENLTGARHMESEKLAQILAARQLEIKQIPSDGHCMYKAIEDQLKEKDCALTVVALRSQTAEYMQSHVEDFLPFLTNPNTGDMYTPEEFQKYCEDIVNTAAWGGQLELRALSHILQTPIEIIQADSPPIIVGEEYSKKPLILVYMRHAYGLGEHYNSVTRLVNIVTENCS
Outline: (§1)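 HEK293T lysate (495 µg per sample, in Tris/CHAPS/IGEPAL buffer with protease inhibitors) was exposed in triplicate for 3 h to fragment at 200 µM or to vehicle, then to Biotin-Ahx-Ub-VS at 0.5 µM final for 1 h. Labelled DUBs were enriched on NeutrAvidin, digested with LysC and trypsin, and analysed by diaPASEF LC-MS/MS. Spectronaut label-free quantities were normalised to the global median, and values are average log2 ratios of fragment over vehicle from an unpaired t-test. Only proteins with ≥2 unique peptides were used.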

[2] = molecular target: T2, OTUD7B (UniProt Q6GQQ9)
T2 sequence (whole entry): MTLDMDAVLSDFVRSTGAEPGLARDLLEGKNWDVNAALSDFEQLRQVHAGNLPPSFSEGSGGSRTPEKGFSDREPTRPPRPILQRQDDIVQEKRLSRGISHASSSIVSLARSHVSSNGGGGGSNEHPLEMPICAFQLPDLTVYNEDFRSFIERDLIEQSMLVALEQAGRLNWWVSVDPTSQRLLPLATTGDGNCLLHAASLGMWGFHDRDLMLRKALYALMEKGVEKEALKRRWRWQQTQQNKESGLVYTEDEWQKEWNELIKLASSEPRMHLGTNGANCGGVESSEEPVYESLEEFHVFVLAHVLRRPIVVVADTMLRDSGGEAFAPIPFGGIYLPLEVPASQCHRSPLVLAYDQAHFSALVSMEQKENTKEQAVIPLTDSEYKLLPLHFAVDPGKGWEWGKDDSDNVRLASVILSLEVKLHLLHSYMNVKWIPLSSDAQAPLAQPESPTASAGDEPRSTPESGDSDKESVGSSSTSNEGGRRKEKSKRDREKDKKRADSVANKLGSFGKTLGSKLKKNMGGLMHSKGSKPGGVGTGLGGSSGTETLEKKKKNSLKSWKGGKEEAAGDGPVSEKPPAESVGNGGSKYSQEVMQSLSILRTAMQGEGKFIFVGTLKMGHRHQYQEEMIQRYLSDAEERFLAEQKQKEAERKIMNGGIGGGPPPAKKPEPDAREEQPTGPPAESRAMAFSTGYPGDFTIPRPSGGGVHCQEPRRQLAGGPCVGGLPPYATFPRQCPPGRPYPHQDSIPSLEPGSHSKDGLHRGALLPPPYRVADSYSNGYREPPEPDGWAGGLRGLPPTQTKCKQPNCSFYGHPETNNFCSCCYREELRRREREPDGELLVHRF
Outline: as §1

[3] = molecular target: PRPF8 (UniProt Q6P2Q9)
Outline: as §1

[4] = molecular target: T3, PSMD7 (UniProt P51665)
T3 sequence (whole entry): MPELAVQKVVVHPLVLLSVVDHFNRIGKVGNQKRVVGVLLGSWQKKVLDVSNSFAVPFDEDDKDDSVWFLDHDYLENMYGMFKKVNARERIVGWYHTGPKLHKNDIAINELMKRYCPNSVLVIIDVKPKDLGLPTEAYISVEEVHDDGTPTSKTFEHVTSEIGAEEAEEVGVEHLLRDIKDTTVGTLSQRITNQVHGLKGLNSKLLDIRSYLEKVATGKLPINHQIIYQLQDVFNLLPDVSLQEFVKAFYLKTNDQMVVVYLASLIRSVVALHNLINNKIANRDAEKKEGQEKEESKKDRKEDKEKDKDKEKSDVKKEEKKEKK
Outline: as §1

[5] = molecular target: UCHL1 (UniProt P09936)
Chain of UCHL1 (P09936 whole entry, looked up): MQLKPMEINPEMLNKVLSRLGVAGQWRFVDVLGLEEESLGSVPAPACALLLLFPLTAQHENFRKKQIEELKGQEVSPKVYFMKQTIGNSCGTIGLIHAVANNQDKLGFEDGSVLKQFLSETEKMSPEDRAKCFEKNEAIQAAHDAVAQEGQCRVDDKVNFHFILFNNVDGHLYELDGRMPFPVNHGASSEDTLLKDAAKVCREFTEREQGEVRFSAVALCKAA
Outline: as §1

[6] = molecular target: T4, UCHL3 (UniProt P15374)
T4 sequence (whole entry): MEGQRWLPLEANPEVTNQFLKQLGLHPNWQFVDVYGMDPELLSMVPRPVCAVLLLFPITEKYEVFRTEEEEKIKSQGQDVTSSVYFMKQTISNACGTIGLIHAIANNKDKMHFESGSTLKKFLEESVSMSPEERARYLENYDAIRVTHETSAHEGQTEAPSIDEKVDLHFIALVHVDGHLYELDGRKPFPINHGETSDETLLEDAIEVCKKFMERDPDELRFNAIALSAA
Outline: as §1

[7] = molecular target: T5, UCHL5 (UniProt Q9Y5K5)
T5 sequence (whole entry): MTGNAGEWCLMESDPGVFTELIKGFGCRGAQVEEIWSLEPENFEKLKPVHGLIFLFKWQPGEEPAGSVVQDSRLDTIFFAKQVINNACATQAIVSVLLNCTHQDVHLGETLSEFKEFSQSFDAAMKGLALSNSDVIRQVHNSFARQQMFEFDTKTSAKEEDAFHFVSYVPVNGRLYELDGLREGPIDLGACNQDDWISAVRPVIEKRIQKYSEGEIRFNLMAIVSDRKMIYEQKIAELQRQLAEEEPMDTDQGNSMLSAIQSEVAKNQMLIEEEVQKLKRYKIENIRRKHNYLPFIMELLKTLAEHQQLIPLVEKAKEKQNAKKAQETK
Outline: as §1

[8] = molecular target: USP10 (UniProt Q14694)
Chain of USP10 (Q14694 whole entry): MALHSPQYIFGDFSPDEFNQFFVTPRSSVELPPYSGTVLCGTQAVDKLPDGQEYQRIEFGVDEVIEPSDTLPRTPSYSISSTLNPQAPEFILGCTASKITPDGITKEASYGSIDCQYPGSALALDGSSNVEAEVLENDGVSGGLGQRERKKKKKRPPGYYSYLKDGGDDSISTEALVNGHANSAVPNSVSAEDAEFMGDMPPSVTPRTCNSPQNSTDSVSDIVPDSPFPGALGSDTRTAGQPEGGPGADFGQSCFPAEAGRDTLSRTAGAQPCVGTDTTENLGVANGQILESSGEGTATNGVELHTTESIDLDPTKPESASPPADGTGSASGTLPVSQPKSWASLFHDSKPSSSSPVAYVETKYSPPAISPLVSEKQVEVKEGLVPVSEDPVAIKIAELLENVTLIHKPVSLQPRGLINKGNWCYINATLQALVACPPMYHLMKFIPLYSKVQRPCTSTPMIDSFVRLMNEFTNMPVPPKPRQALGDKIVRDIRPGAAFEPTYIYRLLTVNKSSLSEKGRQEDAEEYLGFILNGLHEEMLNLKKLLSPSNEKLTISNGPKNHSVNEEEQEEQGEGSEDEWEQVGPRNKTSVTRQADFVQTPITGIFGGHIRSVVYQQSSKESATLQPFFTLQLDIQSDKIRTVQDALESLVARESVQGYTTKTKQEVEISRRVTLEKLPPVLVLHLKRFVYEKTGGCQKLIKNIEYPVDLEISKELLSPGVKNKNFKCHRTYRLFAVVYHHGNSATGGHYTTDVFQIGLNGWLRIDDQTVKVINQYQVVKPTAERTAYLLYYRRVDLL
Outline: as §1

[9] = molecular target: T6, USP15 (UniProt Q9Y4E8)
T6 sequence (whole entry): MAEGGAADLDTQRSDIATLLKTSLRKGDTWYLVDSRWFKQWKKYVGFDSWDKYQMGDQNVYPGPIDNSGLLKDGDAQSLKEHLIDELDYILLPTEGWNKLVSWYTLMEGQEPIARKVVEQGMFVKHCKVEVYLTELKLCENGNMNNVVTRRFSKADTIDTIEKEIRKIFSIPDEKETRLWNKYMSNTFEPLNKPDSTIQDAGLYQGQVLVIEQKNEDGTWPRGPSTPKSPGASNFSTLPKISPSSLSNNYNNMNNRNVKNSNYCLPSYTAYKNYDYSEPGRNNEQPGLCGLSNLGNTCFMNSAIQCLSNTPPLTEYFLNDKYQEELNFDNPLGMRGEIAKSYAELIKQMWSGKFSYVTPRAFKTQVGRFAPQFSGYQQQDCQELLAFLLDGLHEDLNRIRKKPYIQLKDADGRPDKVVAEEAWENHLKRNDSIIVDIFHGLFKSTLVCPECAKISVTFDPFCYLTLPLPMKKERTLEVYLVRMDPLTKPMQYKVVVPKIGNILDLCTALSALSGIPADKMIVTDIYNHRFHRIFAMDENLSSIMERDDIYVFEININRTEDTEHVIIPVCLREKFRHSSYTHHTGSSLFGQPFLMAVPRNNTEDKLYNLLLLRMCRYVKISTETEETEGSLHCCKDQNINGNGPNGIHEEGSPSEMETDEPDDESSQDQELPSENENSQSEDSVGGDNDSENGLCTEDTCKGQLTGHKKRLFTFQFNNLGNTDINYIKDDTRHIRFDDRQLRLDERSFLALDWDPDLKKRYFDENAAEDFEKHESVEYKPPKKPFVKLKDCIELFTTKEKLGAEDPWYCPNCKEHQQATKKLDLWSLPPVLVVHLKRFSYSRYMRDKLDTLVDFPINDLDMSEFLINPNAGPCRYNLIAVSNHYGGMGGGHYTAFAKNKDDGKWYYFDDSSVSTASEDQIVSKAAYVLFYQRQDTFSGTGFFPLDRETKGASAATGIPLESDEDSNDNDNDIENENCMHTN
Outline: as §1

[10] = molecular target: USP16 (UniProt Q9Y5T5)
Chain of USP16 (Q9Y5T5 whole entry, looked up): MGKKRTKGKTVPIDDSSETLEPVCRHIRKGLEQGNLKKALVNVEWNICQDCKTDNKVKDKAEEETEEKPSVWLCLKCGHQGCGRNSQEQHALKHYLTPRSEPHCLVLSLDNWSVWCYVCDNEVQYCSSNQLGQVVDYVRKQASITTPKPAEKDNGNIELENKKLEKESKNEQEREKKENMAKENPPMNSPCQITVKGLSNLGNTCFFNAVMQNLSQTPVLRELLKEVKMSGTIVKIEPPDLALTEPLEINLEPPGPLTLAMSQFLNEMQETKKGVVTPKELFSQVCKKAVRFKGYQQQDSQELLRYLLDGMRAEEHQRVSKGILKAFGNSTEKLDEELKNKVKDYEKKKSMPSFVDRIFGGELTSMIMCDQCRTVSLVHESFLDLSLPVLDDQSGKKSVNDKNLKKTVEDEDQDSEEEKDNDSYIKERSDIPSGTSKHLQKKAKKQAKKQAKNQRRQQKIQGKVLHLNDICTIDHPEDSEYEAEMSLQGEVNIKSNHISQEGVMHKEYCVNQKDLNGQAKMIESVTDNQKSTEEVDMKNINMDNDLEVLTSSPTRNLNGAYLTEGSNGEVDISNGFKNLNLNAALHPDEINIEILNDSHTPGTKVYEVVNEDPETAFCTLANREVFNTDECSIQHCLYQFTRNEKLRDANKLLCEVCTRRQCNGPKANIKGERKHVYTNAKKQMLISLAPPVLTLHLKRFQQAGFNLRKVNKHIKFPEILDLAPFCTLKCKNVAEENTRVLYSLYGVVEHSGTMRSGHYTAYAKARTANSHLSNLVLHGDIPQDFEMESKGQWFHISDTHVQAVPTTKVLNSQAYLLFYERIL
Outline: as §1

Measured: log2 ratio of Biotin-Ahx-Ub-VS probe labelling

COCC1C=CCCN1C(=O)CCl (stereo not given)
active: [5] -1.94
inactive: [1] -0.121 | [2] -0.466 | [3] -0.181 | [4] -0.134 | [6] -0.0426 | [7] -0.167 | [8] -0.0693 | [9] -0.145 | [10] -0.0544
